Source: PubChem BioAssay (The Scripps Research Institute Molecular Screening Center)
This is a sample that favours compounds with a hit; in the whole collection about 3.5% have one here.
TEAD-YAP block: TEAD-YAP interaction inhibition, primary screen, TEAD-YAP interaction inhibitor project, luminescence, HEK-TIYL cells | TEAD-Gal4/YAP UAS-luciferase luminescence | inhibition, % at 9.12 µM | 640,000 tested, 1.4% active; in the data active means inhibition above about 32%;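 further: 0% = median of test compound wells and 100% = reference inhibitor wells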
GPR151 ag: activators of human GPR151, primary screen, cell-based, PathHunter beta-arrestin, luminescence. G-protein coupled receptor 151 (Homo sapiens), Q8TDV0. PathHunter beta-arrestin GPR151 cells. activation, % at 11.2 µM. 650,000 tested, 1% active; in the data active means activation above about 4.9%;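 further: 0% = median of compound wells and 100% = cells with positive control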
FBW7 act: FBW7 E3 ligase activators, primary screen, biochemical, AlphaScreen, human; F-box/WD repeat-containing protein 7 (Homo sapiens), Q969H0; AlphaScreen FBW7–phospho-cyclin E peptide binding, activator screen; normalized activity (activation), % at 26.1 µM; 650,000 tested, 0.13% active; AID 1259310, 2017; in the data active means normalized activity above about 1.9%;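 further: purified mutant Fbw7 with reduced substrate affinity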
MITF inh: MITF inhibitors, primary screen, biochemical, AlphaScreen, human; Microphthalmia-associated transcription factor (Homo sapiens), O75030; 650,000 tested, 0.91% active; inhibition, % at 2.6 µM; AlphaScreen MITF homodimerization, bead proximity signal; in the data active means inhibition above about 50%;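 further: 0% = vehicle wells with protein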
Target sequence (O75030 whole entry, looked up): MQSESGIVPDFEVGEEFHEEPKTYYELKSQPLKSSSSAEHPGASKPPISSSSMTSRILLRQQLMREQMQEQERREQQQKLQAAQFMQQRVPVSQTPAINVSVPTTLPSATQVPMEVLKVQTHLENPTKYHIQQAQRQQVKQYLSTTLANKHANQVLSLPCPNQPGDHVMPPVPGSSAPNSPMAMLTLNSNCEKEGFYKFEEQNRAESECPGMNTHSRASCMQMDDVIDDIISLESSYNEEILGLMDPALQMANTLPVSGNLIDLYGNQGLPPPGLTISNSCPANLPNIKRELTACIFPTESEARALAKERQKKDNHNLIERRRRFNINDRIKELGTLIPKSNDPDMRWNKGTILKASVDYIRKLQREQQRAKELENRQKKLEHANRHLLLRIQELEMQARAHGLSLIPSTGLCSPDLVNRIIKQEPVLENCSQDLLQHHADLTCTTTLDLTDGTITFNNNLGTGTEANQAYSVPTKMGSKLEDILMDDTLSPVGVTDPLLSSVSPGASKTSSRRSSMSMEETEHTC
MITF confirm: MITF inhibitors, retest of hits, confirmation, biochemical, AlphaScreen, triplicate. AlphaScreen MITF homodimerization, biotin/His-MITF beads. AID 1259372, 2018. inhibition, % at 2.6 µM. shares compounds with MITF inh. 4,700 tested, 16% active;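 active means inhibition above a cutoff derived from the DMSO control wells, cut at about 28% in these data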;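 further: 0% = MITF dimer wells with DMSO only; inhibitors lower the bead chemiluminescence by keeping MITF from dimerizing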
AS interf DR: AlphaScreen optical interference compounds, dose response, counter-screen, biochemical, HTS; AlphaScreen optical interference counterscreen, cell-free; IC50, µM; 480 tested, 6% active; shares compounds with MITF inh; call rule not given here
AS interf ctr: AlphaScreen optical interference compounds, counter-screen for MITF inhibitor project, biochemical, triplicate; 4,700 tested, 7.6% active; LysRS AlphaScreen counterscreen, signal interference; AID 1259376, 2018; shares compounds with MITF inh; inhibition, % at 2.6 µM;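 active means inhibition above a cutoff derived from the DMSO control wells, cut at about 30% in these data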
* = called active by the depositor; x = not tested or not shown.

SMILES | TEAD-YAP block | GPR151 ag | FBW7 act | MITF inh | MITF confirm | AS interf ctr | others
O=C(Nc1ccc(N2CCOCC2)cc1)c1ccc2nc(Nc3ccccn3)sc2c1 | -14.2 | 2.5 | -0.2 | 70.0* | 78.9* | -18.4 | AS interf DR=>6.76
Cc1cc(C(=O)CSc2nnc(-c3cccs3)o2)c(C)n1CC1CCCO1 (stereo not given) | -18.4 | 1.6 | 0.1 | 18.3 | x | x
Nc1ccccc1-c1nnn(CC(=O)Nc2ccccc2)n1 | -29.5 | -1.0 | 0.1 | 13.8 | x | x
NNS(=O)(=O)c1ccc(N2CCCC2=O)cc1 | 7.8 | -0.3 | -0.2 | -9.0 | x | x
COc1ccc(NC(=O)/C=C/c2ccc([N+](=O)[O-])cc2)c(OC)c1 | 2.2 | 0.8 | 0.2 | -9.8 | x | x
CCc1cc(=O)oc2cc(OC)c(Cl)cc12 | 7.6 | 0.8 | 0.0 | 88.1* | 0.3 | -0.8
COc1cc2c(cc1NC(=O)c1ccccc1Cl)oc1ccccc12 | -41.3 | 0.2 | 0.1 | -13.9 | x | x
CN1CCN(C2CCN(C(=O)c3ccc(-c4ccccc4)cc3)CC2)CC1 | -4.2 | 0.0 | 0.2 | 69.0* | -0.9 | 0.5
CCC/C=N/NC(=O)c1ccc(O)cc1 | -18.3 | -0.8 | 0.0 | 10.1 | x | x
O=[N+]([O-])c1ccc(CN2CCN(C/C=C/c3ccccc3)CC2)o1 | 7.1 | -0.8 | -0.2 | 65.1* | 27.2 | 11.0
Cc1nc2nc(C(=O)O)[nH]n2c(=O)c1Cc1ccccc1 | 13.6 | -1.0 | 0.1 | 7.8 | x | x
CCc1n[nH]c(=S)n1N=C1CCC(C)CC1 (stereo not given) | 2.5 | 0.5 | 0.3 | 59.4* | -0.7 | -2.1
O=C(Nc1ccc(N2CCOCC2)cc1)c1ccnc(Nc2ncccn2)c1 | -6.9 | 3.7 | -0.2 | 58.6* | 84.0* | -10.7 | AS interf DR=>7.06
CSc1ccc(CN(C)CCc2ccccn2)cc1 | 5.8 | 1.2 | -0.1 | 68.2* | 14.2 | 20.8
Cc1ccc(S(=O)(=O)N2CCN(Cc3ccccc3C(F)(F)F)CC2)cc1 | -38.2 | 1.5 | 0.1 | 67.3* | 3.8 | 12.0
CCn1ccc(C(=O)Nc2nc(-c3ccccn3)cs2)n1 | -22.8 | 3.0 | -1.3 | 83.4* | 72.7* | 100.6*
O=C(O)c1ccc(O)c(C=Nc2ccc(N=Cc3cc(C(=O)O)ccc3O)cc2)c1 | -10.6 | -0.6 | -0.2 | 70.3* | 72.6* | -8.5 | AS interf DR=>6.48
Cc1ccc(OCCN2CCOCC2)c(Br)c1 | -13.4 | 1.9 | 0.5 | 64.2* | -4.1 | -1.1
Cc1nn(C)c(C)c1-c1nc(Nc2ccccc2)c2ncn(-c3ccsc3)c2n1 | -34.9 | 2.0 | 0.1 | 10.8 | x | x
C=CCN(CC=C)CCOc1ccccc1OC(C)C | -5.1 | 2.1 | -0.1 | 35.1 | x | x
CCCN1CCN(C(=O)c2nn(-c3cc(OC)cc(OC)c3)c(=O)c3ccccc23)CC1 | 14.5 | -1.4 | 0.0 | 65.5* | -8.7 | -2.9
Cc1cc(OCCCCN2CCN(C)CC2)ccc1[N+](=O)[O-] | -7.1 | -0.9 | 0.1 | 55.7* | 6.8 | 3.2
COc1ccc(CN(C)CCN(C)C)cc1C | 0.2 | -1.2 | 0.0 | 58.4* | 3.3 | 16.1
CCN1CCN(CC(=O)N/N=C/c2ccc(N(C)C)cc2)CC1 | 1.6 | 1.4 | 0.0 | 51.8* | 26.0 | 6.4
CC(C)C(=O)OCCN1C(=O)c2cccc3c(N4CCCCC4)ccc(c23)C1=O | -2.6 | 1.8 | -0.1 | -2.4 | x | x
SMILES | TEAD-YAP block | GPR151 ag | FBW7 act | MITF inh | MITF confirm | AS interf ctr | others
CC(=C\c1sc2oc3ccccc3c2[n+]1CCO)/C=C1/Sc2oc3ccccc3c2N1CCO | -0.9 | -1.2 | 0.0 | -8.4 | x | x
O=C(c1ccncc1)N1CCN(C2CCCCCC2)CC1 | -1.3 | 1.6 | -0.2 | 81.7* | -2.1 | -0.1
NC(=O)NC(=O)c1c(NC(=O)c2ccc(-c3ccccc3)cc2)sc2c1CCC2 | 2.2 | 1.3 | -0.1 | -3.8 | x | x
Cn1c(SCC(=O)O)nnc1-c1cnccn1 | -5.2 | 0.0 | -0.1 | 61.2* | 9.2 | 7.3
O=C(Cc1ccc(Br)cc1)OCc1ccc([N+](=O)[O-])cc1 | 3.4 | 0.6 | 0.0 | -2.0 | x | x
CC(C)Cn1cc(C(=O)NCCCN2CCCC2=O)c2c3ccccc3n(C)c2c1=O | 10.1 | -0.7 | 0.5 | -8.2 | x | x
Cn1c(SCc2ccccc2)nnc1C1CCCN(Cc2ccccn2)C1 (stereo not given) | -3.0 | 0.1 | -0.3 | 61.0* | 36.5* | 92.6*
O=C1CSC(c2ccccn2)N1c1ccccc1 (stereo not given) | -2.2 | -0.1 | 1.6 | 10.4 | x | x
CCOc1cc(/C=N/NC(=O)c2ccccn2)c(Br)c(Br)c1O | -68.3 | -0.6 | -0.3 | 7.2 | x | x
COc1ccc2cc3c(N)c(C(=O)NCc4cccs4)sc3nc2c1 | -40.8 | 0.3 | 0.0 | -6.4 | x | x
O=C1CSC(c2ccc3c(c2)OCO3)N1c1ccc(F)cc1Cl (stereo not given) | 8.4 | -0.2 | 0.1 | 20.1 | x | x
CCCc1nc(SCC(=O)NC(C)(C)C)c2ccccc2n1 | -10.9 | -1.0 | 0.1 | 52.9* | 6.6 | 14.6
CCCS(=O)(=O)N1CCN(Cc2ccc(CC)cc2)CC1 | 13.7 | 1.2 | 0.0 | 50.8* | 1.9 | 8.0
Cc1ccc(N=c2c([N+](=O)[O-])nn(-c3ccccc3)n2O)c(Cl)c1 | 6.6 | 0.8 | -0.1 | -2.3 | x | x
O=C(CNCc1cccnc1)Nc1ccc(C2CCCCC2)cc1 | -0.1 | 1.0 | 0.0 | 59.2* | 8.2 | 12.0
Cc1ccc(NC(=O)Cc2cccs2)c(Br)c1 | -15.5 | -0.4 | 0.2 | 17.2 | x | x
NCC1OC(=O)C(Oc2ccccc2)=C1Br (stereo not given) | 15.1 | 0.2 | -0.6 | 58.6* | 77.3* | -18.4 | AS interf DR=>6.48
CCc1c(C)sc(NC(=O)c2cccnc2)c1C#N | 5.7 | 0.7 | 0.1 | -20.1 | x | x
Cc1ccc(NC(=O)N(Cc2cc3cc4c(cc3[nH]c2=O)OCO4)CC2CCCO2)cc1 (stereo not given) | -24.0 | 0.2 | -0.1 | -4.8 | x | x
O=C(NC1CCCC1)C(c1ccncc1)N(C(=O)c1ccco1)c1ccc2c(c1)OCO2 (stereo not given) | 2.2 | 1.6 | 0.0 | 47.7 | x | x
CC(C)c1ccc(OCC(=O)NCCS(=O)(=O)N2CCc3ccccc32)cc1 | 3.2 | 0.8 | -0.1 | 80.5* | -7.2 | -2.3
COc1ccc(Cn2c(O)c(/C=C3\C=CC=N3)c(=O)[nH]c2=O)cc1 | 3.2 | 1.5 | -0.1 | 17.7 | x | x
CC(/C=N/NC(=O)CN1CCN(C)CC1)=C\c1ccccc1 | 9.1 | 0.2 | 0.7 | 73.0* | 3.1 | -5.0
Cc1cnc(Nc2ccc(C(F)(F)F)cc2)nc1Nc1ccc(N2CCOCC2)cc1 | 49.3* | 1.8 | -0.1 | 14.9 | x | x
